Laboratory results: the supplement of paper PMC11732987, “Enantioselective OTUD7B fragment discovery through chemoproteomics screening and high-throughput optimisation” (Communications Chemistry, 2025)

How the values were obtained:
Assay in all cases: log2 ratio of Biotin-Ahx-Ub-VS probe labelling (fragment/DMSO); higher = less target engagement (more negative = stronger competition), active = hit call of the paper (q ≤ 0.05, log2 ratio ≤ -1)
Details in all cases: compound concentration: 200 uM; treatment time: 3 h
USP42 = biological target: T1, USP42 (UniProt Q9H9J4)
T1 sequence (whole entry): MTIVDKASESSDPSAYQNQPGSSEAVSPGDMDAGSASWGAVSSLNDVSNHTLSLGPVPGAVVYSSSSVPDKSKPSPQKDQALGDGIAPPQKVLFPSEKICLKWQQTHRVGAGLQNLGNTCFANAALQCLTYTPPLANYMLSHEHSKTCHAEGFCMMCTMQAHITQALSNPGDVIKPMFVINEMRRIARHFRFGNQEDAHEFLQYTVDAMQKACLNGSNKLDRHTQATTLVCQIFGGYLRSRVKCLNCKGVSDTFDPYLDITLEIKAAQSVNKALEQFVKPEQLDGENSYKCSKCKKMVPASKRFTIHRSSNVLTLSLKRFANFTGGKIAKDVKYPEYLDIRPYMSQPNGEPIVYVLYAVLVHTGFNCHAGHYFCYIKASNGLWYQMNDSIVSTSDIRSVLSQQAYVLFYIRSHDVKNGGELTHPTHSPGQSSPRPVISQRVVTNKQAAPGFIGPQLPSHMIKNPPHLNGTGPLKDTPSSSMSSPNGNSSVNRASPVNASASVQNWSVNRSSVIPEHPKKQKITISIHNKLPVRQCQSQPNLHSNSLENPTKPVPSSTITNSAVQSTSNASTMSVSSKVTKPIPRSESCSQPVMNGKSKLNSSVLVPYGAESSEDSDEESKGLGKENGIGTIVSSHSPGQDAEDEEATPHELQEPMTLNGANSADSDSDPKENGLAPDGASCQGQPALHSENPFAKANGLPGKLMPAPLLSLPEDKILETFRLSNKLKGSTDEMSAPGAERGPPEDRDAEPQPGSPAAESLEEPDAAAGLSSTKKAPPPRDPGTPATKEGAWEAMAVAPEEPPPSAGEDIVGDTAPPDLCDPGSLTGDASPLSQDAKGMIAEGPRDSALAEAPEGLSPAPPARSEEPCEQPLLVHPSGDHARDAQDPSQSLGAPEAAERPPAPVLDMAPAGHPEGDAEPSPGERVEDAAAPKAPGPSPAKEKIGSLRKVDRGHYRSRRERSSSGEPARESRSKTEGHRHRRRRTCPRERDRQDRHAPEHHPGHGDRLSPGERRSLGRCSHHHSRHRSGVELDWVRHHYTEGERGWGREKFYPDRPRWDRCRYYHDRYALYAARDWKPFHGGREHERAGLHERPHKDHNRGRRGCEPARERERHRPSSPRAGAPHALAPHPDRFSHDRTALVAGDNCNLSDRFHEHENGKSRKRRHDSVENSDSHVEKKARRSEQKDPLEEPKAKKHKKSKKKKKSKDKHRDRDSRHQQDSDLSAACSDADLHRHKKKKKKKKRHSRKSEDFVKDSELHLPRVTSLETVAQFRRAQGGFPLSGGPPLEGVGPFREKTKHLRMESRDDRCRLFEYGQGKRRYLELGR
How it was run: (§1)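 Global-median-normalised Spectronaut label-free quantities were compared by unpaired t-test, and values are average log2 ratios of fragment over vehicle. Only proteins with ≥2 unique peptides were used. HEK293T lysate (495 µg per sample) was treated in triplicate with fragment at 200 µM or vehicle for 3 h and then with Biotin-Ahx-Ub-VS at 0.5 µM final for 1 h. Labelled DUBs were then NeutrAvidin-enriched, digested with LysC and trypsin, and run by diaPASEF LC-MS/MS.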

USP46 = USP46 (UniProt P62068)
USP46, sequence (P62068 whole entry): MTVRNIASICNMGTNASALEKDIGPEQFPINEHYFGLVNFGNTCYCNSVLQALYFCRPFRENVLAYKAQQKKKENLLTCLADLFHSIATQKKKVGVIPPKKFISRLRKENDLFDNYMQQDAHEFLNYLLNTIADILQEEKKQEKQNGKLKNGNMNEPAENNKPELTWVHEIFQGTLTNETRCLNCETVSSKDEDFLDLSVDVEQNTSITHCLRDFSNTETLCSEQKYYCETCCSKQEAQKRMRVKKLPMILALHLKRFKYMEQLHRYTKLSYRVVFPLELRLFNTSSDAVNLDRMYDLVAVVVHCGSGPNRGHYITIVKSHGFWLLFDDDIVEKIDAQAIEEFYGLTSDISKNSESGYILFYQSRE
How it was run: as §1

USP47 = biological target: T2, USP47 (UniProt Q96K76)
T2 sequence (whole entry): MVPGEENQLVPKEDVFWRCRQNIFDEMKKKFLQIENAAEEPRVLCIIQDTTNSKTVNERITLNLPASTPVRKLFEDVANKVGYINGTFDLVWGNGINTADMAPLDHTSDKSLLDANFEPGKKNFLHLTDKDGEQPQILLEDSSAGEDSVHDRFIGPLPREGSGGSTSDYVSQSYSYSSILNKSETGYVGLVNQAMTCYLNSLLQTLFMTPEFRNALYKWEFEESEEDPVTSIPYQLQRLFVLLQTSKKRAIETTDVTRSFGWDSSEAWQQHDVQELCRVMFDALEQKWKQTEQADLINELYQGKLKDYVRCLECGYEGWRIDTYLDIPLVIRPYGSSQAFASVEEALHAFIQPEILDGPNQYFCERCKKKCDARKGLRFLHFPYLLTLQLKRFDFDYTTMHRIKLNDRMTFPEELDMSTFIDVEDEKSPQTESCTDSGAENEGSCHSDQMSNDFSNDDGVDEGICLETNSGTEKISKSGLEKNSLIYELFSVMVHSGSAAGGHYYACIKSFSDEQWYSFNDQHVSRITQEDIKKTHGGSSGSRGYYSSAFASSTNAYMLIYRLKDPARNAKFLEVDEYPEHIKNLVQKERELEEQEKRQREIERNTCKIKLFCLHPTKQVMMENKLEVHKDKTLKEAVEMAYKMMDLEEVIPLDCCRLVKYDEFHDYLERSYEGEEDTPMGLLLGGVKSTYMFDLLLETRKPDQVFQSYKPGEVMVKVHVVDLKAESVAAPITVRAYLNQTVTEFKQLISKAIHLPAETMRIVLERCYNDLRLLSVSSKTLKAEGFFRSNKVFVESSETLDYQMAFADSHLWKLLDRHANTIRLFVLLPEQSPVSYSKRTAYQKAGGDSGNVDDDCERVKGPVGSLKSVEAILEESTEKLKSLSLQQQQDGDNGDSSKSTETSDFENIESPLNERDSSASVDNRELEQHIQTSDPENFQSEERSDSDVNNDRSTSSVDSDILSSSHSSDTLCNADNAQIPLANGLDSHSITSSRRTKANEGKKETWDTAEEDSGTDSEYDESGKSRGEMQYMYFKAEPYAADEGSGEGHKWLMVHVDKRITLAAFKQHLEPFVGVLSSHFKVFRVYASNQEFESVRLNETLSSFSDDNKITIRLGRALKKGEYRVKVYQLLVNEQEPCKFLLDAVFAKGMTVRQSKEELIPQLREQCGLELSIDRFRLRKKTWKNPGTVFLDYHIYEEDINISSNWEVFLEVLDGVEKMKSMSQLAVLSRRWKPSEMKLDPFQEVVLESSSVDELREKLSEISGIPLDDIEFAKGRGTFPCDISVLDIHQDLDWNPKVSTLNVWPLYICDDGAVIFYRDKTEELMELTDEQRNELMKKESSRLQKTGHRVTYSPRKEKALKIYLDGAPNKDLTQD
How it was run: as §1

USP48 = biological target: T3, USP48 (UniProt Q86UV5)
T3 sequence (whole entry): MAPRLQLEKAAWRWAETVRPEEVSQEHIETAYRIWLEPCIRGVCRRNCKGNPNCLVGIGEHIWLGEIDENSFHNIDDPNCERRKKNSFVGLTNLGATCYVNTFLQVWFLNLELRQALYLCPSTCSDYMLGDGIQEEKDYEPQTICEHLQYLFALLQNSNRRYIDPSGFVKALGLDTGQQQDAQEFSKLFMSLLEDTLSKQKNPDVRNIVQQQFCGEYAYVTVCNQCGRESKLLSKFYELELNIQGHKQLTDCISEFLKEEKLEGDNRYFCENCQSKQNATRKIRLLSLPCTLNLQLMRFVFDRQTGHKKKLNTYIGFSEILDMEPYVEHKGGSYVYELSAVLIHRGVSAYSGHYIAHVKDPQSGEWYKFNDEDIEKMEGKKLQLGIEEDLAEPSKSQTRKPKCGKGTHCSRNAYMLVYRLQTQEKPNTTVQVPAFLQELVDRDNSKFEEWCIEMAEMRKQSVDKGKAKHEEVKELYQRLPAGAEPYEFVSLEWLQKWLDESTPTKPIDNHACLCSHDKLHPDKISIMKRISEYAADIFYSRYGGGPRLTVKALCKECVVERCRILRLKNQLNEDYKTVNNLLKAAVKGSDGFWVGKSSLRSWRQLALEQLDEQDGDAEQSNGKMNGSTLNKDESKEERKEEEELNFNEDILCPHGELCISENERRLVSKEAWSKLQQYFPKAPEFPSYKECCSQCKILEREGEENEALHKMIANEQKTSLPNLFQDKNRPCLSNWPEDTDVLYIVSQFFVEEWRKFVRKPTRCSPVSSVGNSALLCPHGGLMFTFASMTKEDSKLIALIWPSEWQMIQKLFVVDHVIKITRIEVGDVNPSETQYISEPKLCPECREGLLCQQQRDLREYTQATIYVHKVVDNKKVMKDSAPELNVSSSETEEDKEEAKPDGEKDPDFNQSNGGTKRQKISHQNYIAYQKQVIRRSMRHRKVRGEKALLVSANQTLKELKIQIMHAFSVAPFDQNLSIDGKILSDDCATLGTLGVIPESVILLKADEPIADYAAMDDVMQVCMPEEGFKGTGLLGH
How it was run: as §1

USP5 = biological target: T4, USP5 (UniProt P45974)
T4 sequence (whole entry): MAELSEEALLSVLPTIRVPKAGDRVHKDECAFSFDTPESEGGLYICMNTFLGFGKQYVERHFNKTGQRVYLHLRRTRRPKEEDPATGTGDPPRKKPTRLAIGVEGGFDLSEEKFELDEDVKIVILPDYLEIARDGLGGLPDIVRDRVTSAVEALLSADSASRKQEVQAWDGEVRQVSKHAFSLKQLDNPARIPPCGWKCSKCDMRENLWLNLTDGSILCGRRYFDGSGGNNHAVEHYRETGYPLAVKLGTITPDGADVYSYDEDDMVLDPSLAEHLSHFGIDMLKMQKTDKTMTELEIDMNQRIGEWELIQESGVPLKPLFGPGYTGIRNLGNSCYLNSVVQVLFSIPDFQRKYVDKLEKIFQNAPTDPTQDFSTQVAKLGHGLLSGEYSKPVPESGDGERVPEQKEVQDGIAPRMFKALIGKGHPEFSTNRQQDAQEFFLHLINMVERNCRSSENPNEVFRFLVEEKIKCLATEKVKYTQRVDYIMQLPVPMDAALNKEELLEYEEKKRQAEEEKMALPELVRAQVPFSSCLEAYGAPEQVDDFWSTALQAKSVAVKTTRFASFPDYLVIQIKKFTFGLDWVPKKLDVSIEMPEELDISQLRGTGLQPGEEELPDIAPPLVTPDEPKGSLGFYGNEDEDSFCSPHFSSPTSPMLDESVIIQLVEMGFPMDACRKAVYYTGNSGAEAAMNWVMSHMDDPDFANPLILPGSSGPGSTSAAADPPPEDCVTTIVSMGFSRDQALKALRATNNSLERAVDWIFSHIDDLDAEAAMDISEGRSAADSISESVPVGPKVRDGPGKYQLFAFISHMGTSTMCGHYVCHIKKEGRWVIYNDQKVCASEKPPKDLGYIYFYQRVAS
How it was run: as §1

USP54 = USP54 (UniProt Q70EL1)
USP54, sequence (Q70EL1 whole entry): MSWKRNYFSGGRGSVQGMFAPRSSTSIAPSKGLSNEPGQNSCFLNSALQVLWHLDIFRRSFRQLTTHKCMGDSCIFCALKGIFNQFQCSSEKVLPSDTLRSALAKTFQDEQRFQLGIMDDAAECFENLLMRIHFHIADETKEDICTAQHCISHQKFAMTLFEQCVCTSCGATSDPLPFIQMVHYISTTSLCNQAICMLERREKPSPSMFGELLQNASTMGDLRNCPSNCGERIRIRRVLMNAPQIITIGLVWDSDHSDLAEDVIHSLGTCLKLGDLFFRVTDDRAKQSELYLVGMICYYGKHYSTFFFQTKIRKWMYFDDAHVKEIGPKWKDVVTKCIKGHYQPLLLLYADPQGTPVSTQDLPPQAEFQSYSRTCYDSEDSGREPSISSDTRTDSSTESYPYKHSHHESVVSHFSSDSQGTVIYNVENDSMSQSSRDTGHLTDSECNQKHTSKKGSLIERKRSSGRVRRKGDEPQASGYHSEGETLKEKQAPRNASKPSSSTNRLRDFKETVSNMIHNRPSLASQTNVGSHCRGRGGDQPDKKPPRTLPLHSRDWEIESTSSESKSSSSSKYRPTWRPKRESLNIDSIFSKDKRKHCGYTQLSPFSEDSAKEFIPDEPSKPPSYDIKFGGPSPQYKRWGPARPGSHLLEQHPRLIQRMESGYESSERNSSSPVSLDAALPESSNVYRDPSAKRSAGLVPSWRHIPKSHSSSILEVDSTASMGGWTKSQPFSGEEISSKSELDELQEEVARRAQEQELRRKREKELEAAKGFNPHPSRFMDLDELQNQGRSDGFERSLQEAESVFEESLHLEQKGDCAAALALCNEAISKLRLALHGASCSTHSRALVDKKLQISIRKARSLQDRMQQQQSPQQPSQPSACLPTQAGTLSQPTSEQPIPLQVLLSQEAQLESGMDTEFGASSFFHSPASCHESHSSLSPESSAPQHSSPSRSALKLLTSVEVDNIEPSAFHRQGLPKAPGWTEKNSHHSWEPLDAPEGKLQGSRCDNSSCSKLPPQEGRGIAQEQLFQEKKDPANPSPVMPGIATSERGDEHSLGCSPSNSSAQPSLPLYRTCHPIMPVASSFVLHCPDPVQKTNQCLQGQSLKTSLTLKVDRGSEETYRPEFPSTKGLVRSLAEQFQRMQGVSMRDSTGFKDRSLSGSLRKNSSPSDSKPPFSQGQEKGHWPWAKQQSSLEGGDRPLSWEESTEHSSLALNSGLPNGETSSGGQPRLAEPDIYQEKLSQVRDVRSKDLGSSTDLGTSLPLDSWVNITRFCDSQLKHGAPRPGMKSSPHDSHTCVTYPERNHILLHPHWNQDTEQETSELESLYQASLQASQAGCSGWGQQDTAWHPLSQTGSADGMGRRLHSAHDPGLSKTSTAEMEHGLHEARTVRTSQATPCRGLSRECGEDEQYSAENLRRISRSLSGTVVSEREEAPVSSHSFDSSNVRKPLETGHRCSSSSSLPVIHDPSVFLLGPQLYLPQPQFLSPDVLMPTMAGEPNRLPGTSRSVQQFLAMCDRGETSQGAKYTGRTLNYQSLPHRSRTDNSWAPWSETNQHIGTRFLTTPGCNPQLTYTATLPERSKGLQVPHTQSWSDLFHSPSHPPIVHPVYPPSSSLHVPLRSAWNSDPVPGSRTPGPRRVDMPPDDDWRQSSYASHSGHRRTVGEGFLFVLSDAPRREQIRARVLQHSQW
How it was run: as §1

USP7 = USP7 (UniProt Q93009)
USP7, sequence (Q93009 whole entry, looked up): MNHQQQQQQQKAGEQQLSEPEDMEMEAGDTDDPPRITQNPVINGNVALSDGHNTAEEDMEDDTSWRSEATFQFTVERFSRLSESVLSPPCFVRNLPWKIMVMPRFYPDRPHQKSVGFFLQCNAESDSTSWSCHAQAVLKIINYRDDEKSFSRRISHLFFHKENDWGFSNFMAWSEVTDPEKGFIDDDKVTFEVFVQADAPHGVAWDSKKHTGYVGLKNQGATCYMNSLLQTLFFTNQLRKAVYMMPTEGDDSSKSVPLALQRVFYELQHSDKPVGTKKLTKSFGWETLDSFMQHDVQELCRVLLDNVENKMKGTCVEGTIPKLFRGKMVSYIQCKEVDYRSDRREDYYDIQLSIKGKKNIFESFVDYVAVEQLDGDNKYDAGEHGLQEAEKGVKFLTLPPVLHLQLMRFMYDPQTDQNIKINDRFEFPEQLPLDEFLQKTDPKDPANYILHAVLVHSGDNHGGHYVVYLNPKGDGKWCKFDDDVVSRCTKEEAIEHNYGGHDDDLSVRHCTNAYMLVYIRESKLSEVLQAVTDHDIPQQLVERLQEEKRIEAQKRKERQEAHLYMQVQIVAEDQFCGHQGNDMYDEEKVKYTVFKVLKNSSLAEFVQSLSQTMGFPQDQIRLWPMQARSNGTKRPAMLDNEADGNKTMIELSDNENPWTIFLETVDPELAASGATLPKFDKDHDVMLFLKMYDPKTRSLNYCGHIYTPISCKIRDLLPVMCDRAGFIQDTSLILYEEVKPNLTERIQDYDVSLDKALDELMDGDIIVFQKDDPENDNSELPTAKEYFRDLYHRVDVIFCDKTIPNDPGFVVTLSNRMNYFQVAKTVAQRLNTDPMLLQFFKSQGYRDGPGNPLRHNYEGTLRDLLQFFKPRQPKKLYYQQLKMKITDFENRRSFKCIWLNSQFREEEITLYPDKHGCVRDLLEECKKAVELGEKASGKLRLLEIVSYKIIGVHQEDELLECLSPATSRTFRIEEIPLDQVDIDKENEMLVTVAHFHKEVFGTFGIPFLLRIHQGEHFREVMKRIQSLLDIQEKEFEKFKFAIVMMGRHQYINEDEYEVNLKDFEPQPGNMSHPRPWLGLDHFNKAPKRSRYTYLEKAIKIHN
How it was run: as §1

USP8 = biological target: T5, USP8 (UniProt P40818)
T5 sequence (whole entry): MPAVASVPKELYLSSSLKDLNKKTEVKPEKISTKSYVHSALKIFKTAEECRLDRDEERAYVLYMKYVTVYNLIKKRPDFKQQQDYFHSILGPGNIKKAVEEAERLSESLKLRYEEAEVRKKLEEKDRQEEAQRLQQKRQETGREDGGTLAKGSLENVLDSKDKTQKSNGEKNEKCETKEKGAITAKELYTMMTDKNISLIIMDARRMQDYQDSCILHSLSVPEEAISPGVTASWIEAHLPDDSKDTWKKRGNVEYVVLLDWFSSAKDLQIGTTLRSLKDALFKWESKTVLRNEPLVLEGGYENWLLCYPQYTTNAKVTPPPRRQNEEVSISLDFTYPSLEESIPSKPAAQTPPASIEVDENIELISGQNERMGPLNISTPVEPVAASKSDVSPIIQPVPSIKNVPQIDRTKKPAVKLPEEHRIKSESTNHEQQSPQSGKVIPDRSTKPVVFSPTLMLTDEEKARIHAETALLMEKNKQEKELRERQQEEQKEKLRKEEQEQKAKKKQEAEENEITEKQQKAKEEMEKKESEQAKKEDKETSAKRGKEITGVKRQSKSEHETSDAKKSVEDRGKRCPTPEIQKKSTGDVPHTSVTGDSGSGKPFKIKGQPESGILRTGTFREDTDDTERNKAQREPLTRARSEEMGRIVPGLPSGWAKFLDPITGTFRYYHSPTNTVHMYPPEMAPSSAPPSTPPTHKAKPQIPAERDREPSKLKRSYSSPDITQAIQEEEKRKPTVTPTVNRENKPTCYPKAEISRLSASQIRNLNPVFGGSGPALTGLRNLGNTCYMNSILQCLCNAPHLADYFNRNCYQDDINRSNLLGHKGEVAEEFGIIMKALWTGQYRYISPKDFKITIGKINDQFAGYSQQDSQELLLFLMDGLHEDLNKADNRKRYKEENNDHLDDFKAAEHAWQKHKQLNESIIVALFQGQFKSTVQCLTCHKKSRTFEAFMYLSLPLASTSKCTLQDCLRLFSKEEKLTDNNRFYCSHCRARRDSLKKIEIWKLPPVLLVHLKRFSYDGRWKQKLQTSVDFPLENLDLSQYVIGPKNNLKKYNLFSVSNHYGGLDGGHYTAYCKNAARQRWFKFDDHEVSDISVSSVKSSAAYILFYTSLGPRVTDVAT
How it was run: as §1

USP9X = USP9X (UniProt Q93008)
How it was run: as §1

UniProt O00487 = biological target: UniProt O00487
UniProt O00487, sequence (O00487 whole entry): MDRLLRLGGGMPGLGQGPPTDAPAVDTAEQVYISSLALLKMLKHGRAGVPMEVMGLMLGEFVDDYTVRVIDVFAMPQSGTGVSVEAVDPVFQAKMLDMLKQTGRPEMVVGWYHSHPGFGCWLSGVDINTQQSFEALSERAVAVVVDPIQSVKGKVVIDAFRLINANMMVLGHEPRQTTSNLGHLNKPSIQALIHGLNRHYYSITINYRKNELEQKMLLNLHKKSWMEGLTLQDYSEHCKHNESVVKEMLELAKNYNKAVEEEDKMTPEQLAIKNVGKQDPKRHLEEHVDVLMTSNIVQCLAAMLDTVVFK
How it was run: as §1

Measured: log2 ratio of Biotin-Ahx-Ub-VS probe labelling

NS(=O)(=O)c1ccc(Cl)c(NC(=O)CCl)c1
inactive: USP42 0.0225 | USP46 -0.123 | USP47 -0.247 | USP48 -0.536 | USP5 0.233 | USP54 -0.00214 | USP7 -0.207 | USP8 -0.125 | USP9X -0.31 | UniProt O00487 -0.0819
